Source: the supplement of paper PMC6555819

Assays:
Assay in all cases: PBM binding z-score (relative to random genomic background probes); higher = stronger binding; sequences stand for … in GC…GCGATTGACAGCGTAGAATGAAGG
[1] = test system: RARb homodimer (NR concentration 270 nM)
Procedure, shortened: (§1)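 Custom Agilent 4×180K protein-binding microarrays carried double-stranded probes, each with a 34-nt variable region. These regions held direct-repeat seeds, single-nucleotide variants, half-site ablations and random human genomic background sequences. Ligand-free nuclear receptor dimers were incubated on the arrays for 1 h, antibodies against each partner (one per run) detected binding, and scanned fluorescence was regression-normalized. Binding z-scores take the random background probes as reference.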

[2] = test system: RARg:RXRa (NR concentration 270 nM, RXRa partner concentration 90 nM)
Procedure, shortened: as §1

[3] = test system: RARg homodimer (NR concentration 270 nM)
Procedure, shortened: as §1

[4] = test system: RXRa DBDmut IVT, anti-RXR (DBD mutation: RXRa K156A/R161A, NR concentration 90 nM)
Procedure, shortened: as §1

[5] = test system: RXRa homodimer (NR concentration 180 nM)
Procedure, shortened: as §1

[6] = test system: THRa:RXRa (NR concentration 90 nM, RXRa partner concentration 90 nM)
Procedure, shortened: as §1

[7] = test system: THRa homodimer (NR concentration 90 nM)
Procedure, shortened: as §1

[8] = test system: VDR homodimer (NR concentration 270 nM)
Procedure, shortened: as §1

Sequence	PBM binding z-score [1]	PBM binding z-score [2]	PBM binding z-score [3]	PBM binding z-score [4]	PBM binding z-score [5]	PBM binding z-score [6]	PBM binding z-score [7]	PBM binding z-score [8]
CCGAGTAGGTTATGGGGCATTCCGGCAACGGTGA	1	0.266	0.307	-0.402	0.465	0.0973	0.142	0.147
GGAACGAGGGCAAAGTTGATCGCATCTGTCGACG	1.19	1.83	1.8	2.72	1.92	1.19	-0.32	1.61
CCTACTGGGCCATCAGATCATTGATATCAACGTT	-0.087	0.0829	0.48	0.0432	-0.148	-0.114	-0.322	0.0449
ACTATTAGTTGAGACGAGGGCAAACGATAGGTTG	0.968	0.74	0.778	0.626	0.323	2.42	0.104	1.39
CCTAGTTGGTCAGGAGGTCACACATCGGATATGA	4.48	4.62	4.11	0.662	4.21	3.39	2.2	2.7
AAAATGAGGTTATTAAGATCAGGGAATTGCGGTC	0.725	1.16	0.933	2.27	1.78	2.28	0.636	1.19
TAGCCTGGGTCATGGGCCAGTATACCACGCGAAC	2.24	3.99	3.38	-1.06	3.73	2.39	-0.0617	-0.187
CGAACTGGGTCATTGACAGGACAGTGAATAGTAA	2.17	4.32	3.3	1.94	2.88	2.41	0.357	1.05
TAGCCTAGATCATTGGGCCAGTATAGTACGCATC	-0.608	-0.554	-0.194	-0.443	-0.398	-0.832	-0.488	-0.283
TCATATAGGTAAATGCTAGTTGAAAGTCCGATCT	-0.114	0.306	0.163	1.59	0.682	0.27	-0.299	0.45
GCGACTGGGGCATCAGCAAGTTACCATAACTTAA	-0.0103	0.142	0.0409	-0.018	0.208	-0.53	-0.605	-0.296
CGAACTAGGTCAGAACAGGACAGAGAAGGATGAT	1.89	2.45	3.27	0.331	1.2	3.39	0.271	0.244
GCTAGCACGCCATTTGGGTCACTCAATGACGGGC	1.32	0.76	0.779	-0.343	0.832	1.5	0.413	-0.357
ACAGACAGGTTATGAAGGTAACTCAGGCTATCAT	0.833	0.914	0.793	0.197	0.932	1.51	0.368	0.373
ATCGCAAGGTCGTGAGGTGAGTATACAGAAAGGC	2.13	2.76	2.38	1.62	3.06	3.33	2.41	1.55
CAAACTAGGTCACCGGAAGGTCAACGTCCGCATG	5.99	8.58	8.16	2.07	7.28	4.63	3.19	2.78
TCATAGAGGTAAACAGGTGAAAGTCCGTAAGTTA	0.716	0.649	0.356	1.07	1.1	0.843	-0.0526	-0.0713
CTCAAAAGGTCGTGCTCAGGTGAGTATACCAAAC	2.79	5.29	3.99	2.02	4.73	4.13	1.02	0.794
CTCGAAAGGTCGTGCTCAGGTTAGTATACCAAAC	3.37	5.5	4.17	2.12	5.47	3.73	0.934	1.3

Sequence	PBM binding z-score [1]	PBM binding z-score [2]	PBM binding z-score [3]	PBM binding z-score [4]	PBM binding z-score [5]	PBM binding z-score [6]	PBM binding z-score [7]	PBM binding z-score [8]
ATCTCTAGGTAAGGCTCAGTTCAGTGAAGAACGC	0.805	0.0838	-0.0338	0.317	-0.0677	0.831	0.732	1.36
TCTATTAGTTGAAGGCCAACCGACGAGTCCGTTT	0.914	0.229	0.415	1.59	0.648	0.129	0.372	1.35
ATATGTAGGTTAAGGGTAATTCAGGTTGGTTCGC	1.56	1.13	1.08	0.754	1.64	2.43	1.45	1.89
GCTAGTTGGTCAGTAAAAGGTCACACACCGGTCG	5.15	5.32	4.87	0.715	5.2	3.52	2.08	1.99
CCTACTGGGCAATTCAGAGGTCATTGATCATATG	3.57	3.21	2.73	0.679	3.76	2.98	1.16	3.05
CCCTACGGGTCACTGACAGGTTATAGCATTTGGA	3.42	5.77	4.37	0.859	4.97	2.93	0.405	1.07
AGTCAAAGTTCATCTAAGTAACGTAAGATATGCT	3.78	5.58	6.53	4.81	5.21	2.57	-0.213	4.88
CGTCCAACGTCAGAGAGGTCAGTGAATGCCGAGT	3.88	2.75	3.06	0.53	2.32	2.39	0.645	1.67
CGAACTCGGTCAAGGACAGTGAATCTCCGCACGC	1.7	1.95	2.98	0.656	0.345	2.15	1.37	0.261
TCTTGTAGATCAAGGGTTAAGAAAGCCGAAGCCT	0.274	0.818	0.191	0.293	1.64	0.516	-0.93	-0.218
ACAGACAGGTGATGAAGGGAACTCAGGCTATCAT	0.0495	0.231	0.46	-0.425	0.238	0.341	-0.114	-0.128
TAGCCTAGGTCATTGGGCCATTATAGTACGCATC	3.07	4.19	4.28	1.85	2.96	3.07	1.24	1.44
TCGAGTTGGTTAGTCGGGGCATTCAGCCAACATA	0.0639	-0.34	-0.804	1.41	-0.355	0.331	-0.0261	0.871
GCTCGGAGGACAAAGTCAGAGCTTTGTCCGTAGA	-0.0434	-0.436	-0.0287	-0.569	-0.989	0.05	-0.629	-0.348
GCTAGTTGGTCAGTAAAAGGTCACACCCCGGTCG	5.28	5.17	4.3	0.0893	4.86	3.57	2.15	1.43
TCATGTAGGTAAAGGTGAAAGTCGAACGATATGA	1.61	1.69	1.37	0.705	1.91	1.28	0.0244	0.443
TCATATAGGTAATACAGGTGAAAGGCGGCATCTA	0.722	0.622	0.526	1.84	1.32	0.852	0.543	0.774
CGTCAAAGTTCAACTAAGGTAACGCAAAGCACGC	4.28	5.94	6.37	4.62	4.92	5.48	2.13	3.54
CAAACTAGCTCAAAGGTCAAAGTCGAGCCAACCA	4.79	6.22	5.63	1.66	7.07	3.53	0.75	2.62

Sequence	PBM binding z-score [1]	PBM binding z-score [2]	PBM binding z-score [3]	PBM binding z-score [4]	PBM binding z-score [5]	PBM binding z-score [6]	PBM binding z-score [7]	PBM binding z-score [8]
CAAACTAGGTCACAGAGGTCAAATTCCGTGCGTA	5.28	7.51	7.97	3.34	8.2	4.68	3.09	6.96
CCGACTGGGGCAGAAAGGTTGCCATACCATCCGG	0.631	0.253	0.175	-1.11	0.422	-0.0628	-0.642	-0.404
CGTCCAAGGTCAATGCTGGGTCAGTGAAAGCATT	4.74	7.34	6.47	3.12	4.97	4.28	2.52	2.62
CCTAGCAGGCCAGGGTCACTGAAGCATTTCGCTT	2.95	3.32	2.91	0.172	3.86	3.07	1.02	1.19
TCGGCTAGGTCAGTTGGTCAGCTAACGAGCTGCC	2.79	2.88	3.91	0.368	0.942	1.14	-0.051	-0.233
TCATATAGCTAAACAGGTGAAAGTCCGTAAGTTA	0.282	0.0319	-0.0908	0.797	0.266	0.318	-0.358	0.105
TGTCAAAGTTTAAAGGTAACGTAAGTATCCACAC	1.36	2.26	1.75	1.11	2.1	1.99	-0.137	0.446
GGAACGAGGGCATTCGAGTTGGTAGCATGGCGAT	0.543	0.787	0.965	2.93	0.508	1.87	-0.702	2.2
ATATGTAGGTTAAGGCTCATTCAGGTTGGTTCGC	0.698	0.684	0.622	0.534	0.844	0.76	0.71	0.761
ATCTCTCGGTAACCAAGTTCAGTGAATGCCGAAC	1.51	0.706	0.621	0.703	0.383	0.98	0.603	2.26
CTGAGTAGGTTATGGGGCATTCAGGCAACGGTGA	0.905	0.544	0.679	-0.017	0.713	0.647	-0.0528	-0.0687
CGTCCAAGGCCAAAGGTCAGTGAAGAGATGACGG	4.6	5.87	5.18	1.13	5.47	3.24	0.341	0.884
GCTAGTTGGTCAGTAAAAAGTCACACACCGGTCG	1.33	0.522	0.701	0.212	0.223	0.00328	-0.343	0.168
GATAGCAGGCCATTTGGGTCACTCAATGACGGGC	1.92	1.22	1.5	0.215	0.841	1.87	0.437	0.542
CTCGAAAGGTCGTTCTCAGGTGAGTATACCAAAC	2.86	5.28	3.33	3.44	4.39	4.46	1.46	2.59
AGCATGAGGTTATACGTAGATCAGGGAAGAAAGT	0.998	1.64	1.3	1.63	1.8	2.11	0.665	0.812
ACTAGCAGGCCAAGTTTGGGTCACTTAAACAAAG	2.22	2.2	1.45	0.0842	0.809	2.58	1.22	0.22
CCTTACGGGTCACTCCAGGCTATAGCATCGGAGT	2.51	4.03	4.09	0.95	4.01	4.23	-0.482	0.841
TCTAGTAGATCAACAGGAGGTTAAGAAAGATCGA	0.413	0.662	0.244	0.766	0.901	0.727	-0.505	0.097
